KDM5B inhibitor = KDM5B demethylase inhibition | KDM5B demethylase, FDH-coupled NADH fluorescence (FDH is formaldehyde dehydrogenase) | AID 1347165 | Potency, µM (doses to about 57.7 µM), usual class: inhibitors | 220,000 tested, 2.6% active; active = well fitted inhibition curve with a large enough effect; inconclusive = small, poorly fitted or top-dose-only effect; inactive = no such curve, though single readings can be large or run the other way; note: nearly all actives have a fitted effect of over 70% in size
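Compound dilutions met 200 nM (final) KDM5BΔAP for 10 min at room temperature before substrate addition. The substrate mix held 12.5 µM H3K4me3 with cofactors 25 µM α-ketoglutarate and 50 µM Fe²⁺. NADH signal gain over 30 min defined activity.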
IP6K1 inhibitor = IP6K1 kinase inhibition; Q92551; 140,000 tested, 0.81% active; activity change, % (series mostly up to about 58 µM); IP6K1 kinase, ADP-Glo luminescence, 2 h; active compounds read low; AID 1645851; in the data active = activity change below about -25%
Target sequence (Q92551 whole entry, looked up): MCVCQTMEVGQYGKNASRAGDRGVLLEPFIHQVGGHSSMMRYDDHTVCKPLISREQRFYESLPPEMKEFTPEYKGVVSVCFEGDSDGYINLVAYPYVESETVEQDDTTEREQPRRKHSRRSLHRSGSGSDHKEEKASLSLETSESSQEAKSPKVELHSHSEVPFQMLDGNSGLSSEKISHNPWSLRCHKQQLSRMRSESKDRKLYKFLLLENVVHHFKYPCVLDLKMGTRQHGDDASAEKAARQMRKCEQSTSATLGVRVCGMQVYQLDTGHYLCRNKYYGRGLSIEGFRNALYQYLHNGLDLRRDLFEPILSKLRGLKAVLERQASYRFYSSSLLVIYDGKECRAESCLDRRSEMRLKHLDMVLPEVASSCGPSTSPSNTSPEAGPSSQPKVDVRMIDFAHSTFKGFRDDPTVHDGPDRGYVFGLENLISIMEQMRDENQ
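ADP-Glo luminescence measures ADP made by human IP6K1 during a 2 h RT reaction with ATP/IP6 (mix at 1.3 mM/130 uM); top library doses 57.5 and 19.1 uM final.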
Large screens that a line does not name were inactive; ! = not active in a repeat. This is a sample that favours compounds with a hit; in the whole collection about 2.7% have one here.

COc1ccccc1C(=O)N1CCC(C(=O)N2CCC(c3ccccc3)CC2)CC1	none (no result: KDM5B inhibitor)
O=C(NCc1ccccc1)c1ccc(N2CC3CC(C2)[C@H]2CCCC(=O)N2C3)nc1 (stereo partly specified)	KDM5B inhibitor inconclusive
COc1ccc(CNC(=O)c2ccc(Cn3ccn4nc5c(c4c3=O)CCCC5)cc2)cc1OC	KDM5B inhibitor inconclusive
COc1ccc(NC(=O)Cn2c(N(C)Cc3ccccc3)nc(C)cc2=O)cc1OC	none
O=C(NCc1cccs1)c1ccc2nnc(-c3cc(C(F)(F)F)cc(C(F)(F)F)c3)n2c1	none (no result: KDM5B inhibitor)
CNc1ccc(C)cc1C(=O)N1CCN(C)C2(CCN(C)CC2)C1	KDM5B inhibitor 20µM
Cc1cn2nc(C(=O)NCC(C)C)cc2c(N2CCCC2)n1	KDM5B inhibitor 28µM
FC(F)(F)C1CN(c2cc(N3CCOCC3)ncn2)CCO1 (stereo unspecified)	none
COCCNC(=O)C1CCCN(c2nc3ncccc3o2)C1 (stereo unspecified)	KDM5B inhibitor 28µM
O=C(c1cc[nH]c(=O)c1)N1CC(F)(F)C[C@H]1c1nc(C2CC2)no1	KDM5B inhibitor 28.2µM
COCc1ccc(C(=O)N[C@@H]2CCOC[C@H]2OCc2ccccc2)s1	none
CNC(=O)c1cc(C2CC2)nc2c1c(C1CCCN(C(=O)C3CCCCC3)C1)nn2C (stereo unspecified)	none (no result: KDM5B inhibitor)
O=C(Nc1ccc(F)cc1)c1cc2n(n1)CC(c1ccc3c(c1)OCO3)OC2 (stereo unspecified)	KDM5B inhibitor inconclusive
Fc1ccc(-c2ccnc3nc(C4CCCO4)nn23)cc1 (stereo unspecified)	KDM5B inhibitor inconclusive
COc1cc(C(=O)Oc2ccc3c(=O)c(-c4ccccc4)coc3c2)cc(OC)c1OC	none (no result: IP6K1 inhibitor)
CCCn1cnc2c1CN(S(=O)(=O)c1cccc(C(F)(F)F)c1)[C@H](C(=O)OC)C2	KDM5B inhibitor 32µM
COc1cccc(CNc2ccc(N3CCOCC3)c(C(=O)O)c2)c1	none (no result: IP6K1 inhibitor)
CCOc1ccc(S(=O)(=O)N2CCCCC2)cc1NC(=O)Cc1n[nH]c(=O)c2ccccc12	none (no result: IP6K1 inhibitor)
C#CCNC(=O)c1cc(-c2ccc(Cl)nc2)nc2c1cnn2C	KDM5B inhibitor 100µM
Cc1noc(C)c1-c1cc2c(cc(C)n2CCN(C)C)c(-c2ccsc2)n1	KDM5B inhibitor 32µM
CN1CCN(c2cc(N3CC[C@H](CO)[C@H](O)C3)nc(N)n2)CC1	none
COc1cccc(NC(=O)c2ccnc(-c3nnc4ccc(N(C)C)nn34)c2)c1	KDM5B inhibitor inconclusive
COc1ccccc1OCc1nc2c(n1Cc1ccccc1)C(=O)N(Cc1cccc(Cl)c1)CCN2	KDM5B inhibitor inconclusive
CN(CC(=O)NCCC#N)c1ccc(C(C)(C)C)cc1	none (no result: IP6K1 inhibitor)
CCc1cc(=O)n(Cc2ccccc2)c(N2CCOCC2)n1	none
CC(C)(C)OC(=O)N1CC(Nc2ccc(O)cc2)C1	KDM5B inhibitor 8.9µM!
O=C(Cc1cccc(F)c1)NCc1nnc2cc(-c3nc(C4CC4)no3)ccn12	KDM5B inhibitor 28µM
CCN(CC)CCNc1nc2c(c(=O)n(C)c(=O)n2C)n1Cc1ccc(C)cc1	none (no result: IP6K1 inhibitor)
COc1cccc(NC(=O)c2cc3c(N(C)Cc4ccccc4)nc(C)cn3n2)c1	KDM5B inhibitor 28.2µM
CC1=C[C@@H](CNCCN(C)C)[C@H](C(C)C)C[C@H]1Cc1nnc(-c2ccc(C)cc2)o1	none
Cc1ccc(SCc2ccc(C(=O)Nc3ccc(C)cc3C)cc2)cc1	none (no result: IP6K1 inhibitor)
O=S1(=O)CCN(Cc2c(F)cccc2F)c2c(F)nc(N3CCOCC3)c(F)c21	none (no result: IP6K1 inhibitor)
c1ccc(CN(Cc2ccccn2)[C@@H]2C[C@@H]3COCC[C@]3(c3ccccc3)C2)cc1	none (no result: KDM5B inhibitor)
Cc1ccccc1-c1noc(-c2ccc(Br)cc2)n1	none (no result: IP6K1 inhibitor)
COc1ccccc1-c1[nH]nc2ncc(C(=O)Nc3cc(C)nn3C)nc12	none
COCC(=O)N[C@H]1C[C@H]2C(=O)NC[C@@H](CCC(=O)N3CCN(c4ccccn4)CC3)N2C1	KDM5B inhibitor 25µM
COc1ccccc1N1CCCc2ncc(C(=O)Nc3cccc(C(F)(F)F)c3)cc21	KDM5B inhibitor 32µM
CNC(=O)c1cn2cc(-c3ccc(OC)cc3)sc2n1	none (no result: KDM5B inhibitor)
Cc1cc(=O)n(CC(=O)Nc2ccc(C(C)C)cc2)c(N2CCc3ccccc3C2)n1	none
COc1ccc(C(=O)N2CCC3(CC2)NCCc2c3[nH]c3ccc(OC)cc23)c(OC)c1	KDM5B inhibitor inconclusive
Cc1noc([C@@H]2CN(Cc3ccncc3F)C[C@H]2CO)n1	none
O=C1Nc2ccc(-c3ccc(Cl)cc3)cc2C(=O)N2CCN(C(=O)c3ccccc3)C[C@H]12	none
CCC(=O)N1CCC(O)(c2ccccc2)[C@H](N2CCCC2)C1 (stereo partly specified)	KDM5B inhibitor inconclusive
Cc1ccccc1COC(=O)c1nn(Cc2ccccc2)c(=O)c2ccccc12	none (no result: IP6K1 inhibitor)
CSc1ccc(-c2cccc(CN3CCC(NC(=O)c4ccccc4Cl)CC3)c2)cc1	none (no result: KDM5B inhibitor)
CCOc1cccc(CNC(=O)c2cc3c(N4CCCC4)nc(C)cn3n2)c1	none
CCOC(=O)[C@H]1C[C@]2(CCCCN(CCOC)C2=O)N(C(C)=O)[C@H]1c1ccco1	none (no result: KDM5B inhibitor)
COc1ccccc1Nc1ccnc(N2CCN(C(=O)c3ccccc3C)CC2)n1	none (no result: KDM5B inhibitor)
COc1ccc(-c2ccnc3nc(CCc4ccccc4)nn23)c(F)c1	KDM5B inhibitor 28µM
Cc1cccc(CN2CCNc3cnc(-c4ccccc4)cc3C2)c1	KDM5B inhibitor 35µM
O=C(c1cccc2[nH]ccc12)N1CC[C@@H]2COCCN(Cc3cccnc3)[C@@H]2C1	KDM5B inhibitor 18µM
COc1ccccc1CNC(=O)[C@@H]1Cc2cn(C)c3cccc(c23)[C@H](CC(C)C)N1	KDM5B inhibitor 35.5µM
CCC(C)c1ccc2oc(-c3cccc(NC(=O)c4cccnc4)c3)nc2c1 (stereo unspecified)	none (no result: IP6K1 inhibitor)
COc1cc(CNc2nc(-c3c(C)noc3C)cc3cc(CN(C)C)oc23)cc(OC)c1	none
N#Cc1ncn(CC(=O)Nc2cc(F)ccc2F)n1	none (no result: IP6K1 inhibitor)
O=C(C1CCN(S(=O)(=O)N2CCOCC2)CC1)N1CCC(CCOc2ccc(F)cc2)C1 (stereo unspecified)	none (no result: KDM5B inhibitor)
NC(=O)c1cc(-c2cc(NCc3cccnc3)nc3[nH]ccc23)ccc1F	KDM5B inhibitor 25µM
COc1ccc2[nH]c3c(c2c1)CCNC31CCN(Cc2ccc(F)cc2F)CC1	KDM5B inhibitor 11.2µM
O=C(OCCOc1ccc(F)cc1)c1n[nH]c(=O)c2ccccc12	none (no result: IP6K1 inhibitor)
COc1ccc(Nc2ncc(-c3cnn(C)c3)c3c2OCC3)cc1	KDM5B inhibitor 35µM
CC1=C[C@@H](CO)[C@H](C(C)C)C[C@H]1Cc1nnc(-c2ccc(N(C)C)cc2)o1	KDM5B inhibitor 31.6µM
Cn1nc(C(=O)NC2CCCc3c2[nH]c2ccccc32)c2ccccc2c1=O (stereo unspecified)	KDM5B inhibitor 25µM
COc1ccccc1-c1[nH]nc2ncc(-c3ccnc(C)c3)nc12	none
Cc1cc2cc(-c3c(C)noc3C)nc(Nc3ccccn3)c2o1	KDM5B inhibitor inconclusive
COCCOCC(=O)N1CCC2(CC1)NCCc1c2[nH]c2ccc(OC)cc12	KDM5B inhibitor inconclusive
O=C(c1ccc2cc[nH]c2c1)N1C[C@@H](CO)[C@H](c2nc(C3CC3)no2)C1	KDM5B inhibitor 31.6µM
Cn1cccc1C(=O)N1CC(Oc2cccc(-c3nc(-c4ccccc4)no3)c2)C1	KDM5B inhibitor 32µM
CS(=O)(=O)N1CCCC(C(=O)NCc2ccc(OCC3CC3)nc2)C1 (stereo unspecified)	none (no result: IP6K1 inhibitor)
COc1ccccc1-c1cccc(CN2CCC(NC(=O)Cc3ccc(F)cc3)CC2)c1	none (no result: KDM5B inhibitor)
c1ccc(-c2cc3c(cn2)NCCN(CC2CC2)C3)cc1	KDM5B inhibitor 35µM
COc1cncc(Nc2ncc(-c3cccc(N(C)C)c3)c3c2OCC3)c1	KDM5B inhibitor 32µM
